Compounds with a hit are over-represented: about 3.8% of the library has one in this group of screens.
ATXN2 expr inh: Primary qHTS for Inhibitors of ATXN expression; HEK-293 ATXN2-luciferase reporter, luminescence, 24 h; Potency, µM (doses to about 57 µM), inactives show at the top dose activity change, negative = inhibition, actives largely listed as inhibitors; actives 0.72% (n = 360,000); note: % is set by controls: 0 for no effect and ±100 for the full control effect; nearly all actives have a fitted effect of over 55% in size
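ATXN2-luciferase reporter cells (luciferase flanked by upstream and downstream ATXN2 gene portions) were treated 24 h at 37 °C with compounds at up to 57 uM. SteadyGlo luminescence gave expression; GF-AFC fluorescence gave viability.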
Nrf2 block: Nrf2 qHTS screen for inhibitors; Potency, µM (highest dose often 46 µM), for the others: at the top dose activity change, negative = inhibition, most hits filed as inhibitors; A549 ARE-Fluc reporter, luciferase luminescence, 18-24 h; actives 2.1% (n = 360,000); note: % is set by controls: 0 for no effect and ±100 for the full control effect; nearly all actives have a fitted effect of over 60% in size
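Nrf2 activity is the BugLite luminescence, read 15 min after reagent at room temperature, following CellTiter-Fluor cytotoxicity readout (30 min, 37C). Compound titrations were applied for 18-24 h to 5000 A549 ARE_Fluc cells/well in 5% FBS OPTI-MEM.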
TGFb inhibitor: qHTS for Inhibitors of TGF-b. HepG2 CAGA-GFP TGF-b/SMAD3 reporter, GFP fluorescence, 18 h; TGF-beta stimulated, 500 pg/mL final. Potency, µM (titrated, usually from 46.1 µM), without a hit: top-dose activity, negative = inhibition, usual class: inhibitors. actives 1.2% (n = 410,000); note: % is set by controls: 0 for no effect and ±100 for the full control effect; nearly all actives have a fitted effect of over 65% in size
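Inhibition was scored as loss of TGF-beta-induced (500 pg/mL final, 18 hours, 37 degrees C) GFP in HEPG2 cells carrying a CAGA-GFP reporter, in DMEM with 1% FBS. Well GFP was summed per cell; Activity was normalised to unstimulated and stimulated DMSO wells, then concentration-response fitting.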
A549 viability: Nrf2 qHTS screen for inhibitors: counterscreen for cytotoxicity; actives 0.16% (n = 390,000); A549 ARE-Fluc cells, CellTiter-Fluor viability, 18-24 h; Potency, µM (doses to about 46 µM), for the others: at the top dose activity change, negative = cytotoxicity, actives largely listed as inhibitors; note: % is set by controls: 0 for no effect and ±100 for the full control effect
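Cytotoxicity counterscreen: CellTiter-Fluor fluorescence was measured in A549 ARE_Fluc cells after 18-24 h of compound exposure in a concentration series. The subsequent BugLite luminescent read reports ARE-luciferase activity.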
ATXN viability: Viability Counterscreen for Primary qHTS for Inhibitors of ATXN expression; S2 cells (HEK-293 line with an ATXN2-luciferase reporter) viability, CellTiter-Fluor protease fluorescence, 24 h; Potency, µM (highest dose often 56.7 µM), most hits filed as cytotoxic; actives 0.49% (n = 400,000); note: nearly all actives have a fitted effect of over 40% in size
HepG2 tox: qHTS for Inhibitors of TGF-b: Cytotox Counterscreen. HepG2 CAGA-GFP viability, ATP luminescence, 18 h. Potency, µM (titrated, usually from 46.1 µM), without a hit: at the top dose activity change, negative = cytotoxicity, actives largely listed as cytotoxic. actives 0.76% (n = 410,000)
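HepG2 CAGA-GFP cells (1000/well, DMEM with 1% FBS) received compound, then TGF-beta at 500 pg/mL final, and were incubated 18 hours at 37 degrees C. Viability was read by CellTiter-Glo luminescence. Media-only wells were set as complete cell-killing and DMSO as no toxicity.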
* = called active by the depositor; i = inactive; ? = inconclusive; · = no result shown; ! = not confirmed by another sample; [ ] = remark or other dose. Calls come from the whole dose curve; as a rule, active = well fitted curve in the direction sought with a large enough effect; inconclusive = small, poorly fitted or top-dose-only effect, or another doubt; inactive = no such curve, though single readings can be large; an effect the other way counts as inactive or inconclusive. Potency is the fitted concentration of half-maximal effect.

SMILES	ATXN2 expr inh	Nrf2 block	TGFb inhibitor	A549 viability	ATXN viability	HepG2 tox
COc1ccc(-n2nc3c(N4CCC(C(=O)NCc5cccc(F)c5)CC4)nnc(C)c3c2C)cc1	?	?	10µM*	?	?	16µM*
COCCCNC(=O)CSc1nc2cc3c(cc2c(=O)n1CCCCCC(=O)NCc1ccc(OC)cc1)OCO3	·	·	7%	1%	·	2%
Cc1cccc(N2CCN(C(=O)c3cc(S(=O)(=O)N4CCCC4)cn3C)CC2)c1C	-24%	18µM*	?	-7%	i	-2%
Cc1ccc(Cl)cc1N1CCN(C(=O)c2c(C)oc3ncnc(N4CCCCC4)c23)CC1	28µM*	-28%	?	-9%	?	-66%
Cc1ncc(CO)c(/C=N/NC(=O)c2cc3c(s2)CCCC3)c1O	·	23µM*	7%	-8%	i	-2%
Cc1ccc(NC(=O)CN2C(=O)COc3ccc(S(=O)(=O)N4CCCC4)cc32)cc1C	5%	0%	8%	-1%	?	4%
CCc1ccc(-c2cn3nc(C)c(C)nc3n2)cc1	5µM*	?	-13%	?	·	-7%
O=C(C1CCN(S(=O)(=O)c2ccccc2)CC1)N1CCCCCC1	2%	-10%	-9%	0%	i	-19%
CCCS(=O)(=O)NC(=O)C1(C)CCCN(C(=O)c2ccccc2F)C1 (centres undefined)	7%	·	-6%	·	i	-1%
Cc1ccc(C(=O)NC(C)c2nnc(SCC(=O)NC3CCCC3)n2C)cc1 (centres undefined)	3%	4%	-10%	-7%	?	-25%
Cn1c(=O)oc2cc(S(=O)(=O)NCc3ccc(F)cc3)ccc21	7%	7%	-8%	-10%	i	7%
CC(C)C[C@@H](CN)NC(=O)c1nc[nH]c1C(=O)N[C@@H](CC(=O)O)C(=O)CNC[C@H](C)NC(=O)c1nc[nH]c1C(=O)N[C@@H](CC(=O)O)C(=O)O	1%	28%	4%	10%	i	12%
COC(=O)c1c(NC(=O)CN2CCC3(O)CCCCC3C2c2cc(OC)ccc2OC)sc(C)c1C (centres undefined)	-31%	18µM*	-50%	-24%	i	-53%
CN(C)/C=C1\N=C(c2ccccc2)OC1=O	8%	28%	-1%	0%	i	-14%
COc1ccccc1/C=N/NC(=O)c1cccc(OC(F)(F)C(F)F)c1	-13%	-11%	-15%	4%	i	0%
O=C(Nc1nnc(-c2ccc(F)cc2)o1)c1ccc(S(=O)(=O)N2CCOCC2)cc1	?	9.2µM*	-3%	-19%	i	-38%
C=CCn1c(C)c(/C=C/c2cc[n+](C)cc2)c2ccccc21	?	?	122%	-21%	i	-19%
CCC(C)NS(=O)(=O)c1ccc(S(=O)(=O)N(CC(=O)Nc2ccccc2)Cc2ccco2)cc1 (centres undefined)	-2%	13µM*	?	-10%	i	-30%
CN(CC(=O)Nc1ccc(Cl)c(C(F)(F)F)c1)CC(=O)NC1CCCCC1	?	12µM*	?	?	i	-25%
COc1ccc(-c2noc(CCC(=O)O)n2)cc1	-8%	-17%	-9%	-1%	i	7%
COc1ccc(CN2C(=O)c3cccnc3C2=O)cc1S(=O)(=O)N(C)c1ccc(C)cc1	10%	-20%	-3%	-1%	i	-1%
COc1cccc(/C=N/Nc2nnc(C)n2N)c1O	-1%	-15%	7.9µM*	-10%	i	-154%
CC(=O)Oc1ccc2c(c1)CC[C@@H]1[C@@H]2CC[C@]2(C)[C@@H](O)CC[C@@H]12	-9%	·	·	·	?	·
CC(C)c1ccc(NC(=O)CCS(=O)(=O)c2ccc(Br)s2)cc1	-13%	26µM*	?	-2%	i	-42%
Cc1ccc(F)c([C@H]2C3C=CCC(c4ccccc4)C3C(=O)N2Cc2ccccc2)c1 (some centres undefined)	-21%	?	18µM*	-16%	?	-48%
SMILES	ATXN2 expr inh	Nrf2 block	TGFb inhibitor	A549 viability	ATXN viability	HepG2 tox
CN(C(=O)c1cccc(NC(=O)Cc2cccc([N+](=O)[O-])c2)c1)C1CCCC1	-40%	10µM*	?	-2%	i	-14%
COc1cc(CN2CCc3ccccc3C2)cc([N+](=O)[O-])c1O	·	2%	4%	-10%	i	-3%
Cc1cc(Br)cn2c(CC(C)(C)C)c(C3CCCCC3)nc12	32%	·	-17%	·	i	-16%
Cc1cccc(OCC(=O)NCC(=O)N/N=C/c2cc(Br)cc(Br)c2O)c1	14µM*	?	-4%	-3%	i	-15%
Cc1ccc2nc3c(c(Nc4ccccc4)c2c1)CCC3	-35%	-29%	13µM*	-4%	i	-42%
CSc1cccc(NC(=O)C2CCCN(c3ncnc4c3nc3n4CCCCC3)C2)c1 (centres undefined)	?	18µM*	-1%	-20%	i	-4%
O=C1N[C@@H](c2ccccc2)COC(=O)[C@H](Cc2ccc(F)cc2)C/C=C\C[C@H]1CC(=O)N(CCO)Cc1ccccc1	4%	-3%	-4%	2%	i	-13%
Cc1ccc2c(c1)N(CC(=O)NCCCN1C(C)CCCC1C)C(=O)c1cccnc1O2 (centres undefined)	0%	18%	2%	7%	i	-6%
CCCCN(C)S(=O)(=O)c1ccc(C(=O)Nc2nnc(CSC)o2)cc1	?	10µM*	-9%	-20%	i	-14%
CCCCC[C@H]1CN(C2CCCCC2)C(=O)[C@@H]1CC(=O)NCc1ccccc1	?	11%	11µM*	-4%	·	16µM*!
COc1ccc(C(O)c2nc(-c3cccc(C(F)(F)F)c3)cs2)cc1 (centres undefined)	?	·	?	·	?	-43%
CCCCCCCCCCCCOCCOCCOCCOCCOCCOCCOCCOCCOCCO	?	·	·	·	i	·
CCCCn1c(N)c(N(CC)C(=O)c2cc3c(s2)CCCCC3)c(=O)[nH]c1=O	-2%	-5%	-4%	-8%	i	5%
Cc1cc(N/N=C/c2ccncc2)c([N+](=O)[O-])cc1[N+](=O)[O-]	-9%	18%	18%	1%	i	-35%
Cc1nc2c(=O)n(C)c(=O)n(C)c2nc1Cl	?	18µM*	7.1µM*	?	30µM*	11µM*
Cc1nc([N+](=O)[O-])c(Sc2nc3ccccc3n2C)n1Cc1ccccc1	-6%	-23%	?	-3%	i	-131%
Cc1ccc(NC(=O)c2ccc(N(Cc3ccccc3)S(C)(=O)=O)cc2)cc1	?	2%	?	2%	?	-22%
